An excerpt weighted towards active compounds, which were near 21% of everything screened.
CHX counter: counter-screen for Shiga toxin inhibitors: cycloheximide protein synthesis inhibition; 300,000 tested, 12% active; max response, %; cell reporter, cycloheximide protein synthesis inhibition counterscreen; in the data active = max response mostly above about 13%, no sharp cut-off; inactive = mostly below about 14%; also: read at 38.3 µM for the half of the compounds with a filed dose; 0% is about no effect
Pf growth 48h: inhibits P. falciparum growth in the first generation, 48 h. AID 504832. Potency, µM (highest dose often 28.7 µM), without a hit: at the highest dose activity change, negative = inhibition, hits mostly inhibitors. P. falciparum luciferase growth in erythrocytes, 48 h. 310,000 tested, 5.9% active; active = well fitted inhibition curve with a large enough effect; inconclusive = small, poorly fitted or top-dose-only effect, or another doubt; inactive = no such curve, though single readings can be large or run the other way; also: potency is read from the fitted curve at half-maximal effect; % is scaled to controls: 0 for no effect and ±100 for the full control effect
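Here the parasites carry a stable luciferase gene and grow inside erythrocytes in Albumax-based RPMI medium with compound for one erythrocytic cycle. Activity is scored as loss of luminescent signal.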
SARS PLpro yeast: SARS-CoV PLP inhibition in yeast; 330,000 tested, 0.19% active; Potency, µM (doses to about 32.9 µM), without a hit: top-dose activity, positive = growth rescue, most hits filed as activators; AID 485353; S. cerevisiae expressing SARS-CoV PLpro, growth rescue; also: potency is read from the fitted curve at half-maximal effect; 0% is about no effect; nearly all actives have a fitted effect of over 55% in size
NS1 inh: blocks influenza NS1 protein function | Potency, µM (highest dose often 46.1 µM), for inactives: at the top dose activity, positive = more growth | 270,000 tested, 0.4% active; also: potency is read from the fitted curve at half-maximal effect; actives are rising curves; nearly all actives have a fitted effect of over 50% in size
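Read-out: OD600 growth recovery of NS1-expressing budding yeast. Cells grown overnight at 30C in -URA glucose medium, washed, resuspended and diluted 1:100 in 2% galactose assay medium, pH 6.0. Same strain lacking NS1 served as positive control.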
Pf growth 96h: P. falciparum growth inhibition at 96 hour, primary screen for plastid delayed-death inhibitors. P. falciparum luciferase reporter growth, 96 h. Potency, µM (series often up to 28.7 µM), for the others: at the top dose activity change, negative = inhibition, actives largely listed as inhibitors. 320,000 tested, 6.9% active; active = well fitted inhibition curve with a large enough effect; inconclusive = small, poorly fitted or top-dose-only effect, or another doubt; inactive = no such curve, though single readings can be large or run the other way; also: potency is read from the fitted curve at half-maximal effect; % is scaled to controls: 0 for no effect and ±100 for the full control effect
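Compounds incubated with erythrocytes infected by luciferase-expressing P. falciparum (2% hematocrit, 0.05% parasitemia final) for 96 hours, 37 C in 5% CO2. Growth inhibition scored as decreased luciferase luminescence.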
Shiga toxin inh: inhibitors of Shiga toxin in Vero cells. Vero cells, Shiga toxin protein synthesis inhibition reporter. inhibition, % at 38.7 µM. 290,000 tested, 9.2% active; in the data active = inhibition mostly above about 28%, no sharp cut-off; inactive = mostly below about 43%; also: 0% is about no effect
An asterisk follows results filed as active; ? = inconclusive; . = not tested or not shown; [ ] = remark or other dose. Unless noted, calls follow the shape of the full dose curve.

SMILES	CHX counter	Pf growth 48h	SARS PLpro yeast	NS1 inh	Pf growth 96h	Shiga toxin inh
Cc1c(NC(=O)CCCCCN2C(=O)C3C4C=CC(C4)C3C2=O)c(=O)n(-c2ccccc2)n1C (stereo not given)	-1.3	13.9%	-1.4%	17.5%	9.28µM*	2.5
COc1ccc(C(=O)OC(C)C(=O)NC2CCCc3ccccc32)cc1OC (stereo not given)	.	?	2.5%	.	-30.5%	.
O=C(Nc1cccc(O)c1)c1cccc(S(=O)(=O)N2CCCCCC2)c1	22.6*	4.2%	7.6%	5.0%	2.4%	43.9*
CN1CCN(c2ccc(C=O)cc2)CC1	9.3	-0.8%	1.0%	-0.3%	.	-3.7
Cc1cc(C)nc(N(C#N)CC(=O)c2ccccc2)n1	36.8*	-0.5%	-1.3%	2.0%	.	47.6*
CCOc1ccc(N(C(=O)c2ccc3c(c2)OCO3)C2C=CS(=O)(=O)C2)cc1 (stereo not given)	-1.4	-8.6%	-6.5%	11.2%	-24.8%	-9.0
COc1ccc(OC)c(/C=N/Nc2nncn2/N=C/c2cc(OC)ccc2OC)c1	-2.1	5.2%	-3.3%	-2.5%	?	-6.3
CN(C)c1ccc(NC(=O)Nc2cccc(Cl)c2)cc1	30.9*	4.3%	-7.6%	8.8%	13.7%	49.9*
CCOc1ccc2[nH]c(=O)c(CN(Cc3ccco3)Cc3nnnn3Cc3ccccc3)cc2c1	6.3	-18.0%	-3.9%	-22.2%	-17.3%	-11.6
Cc1ccc(CNC(=O)CCS(=O)(=O)c2ccc(Br)cc2)cc1	2.7	-11.1%	0.0%	.	?	-17.1
c1cc(CNc2ccc3c(c2)OCCO3)ccn1	52.6*	105.8%	1.5%	8.8%	8.1%	83.4*
CCCCCc1nnc(NC(=O)OCCC)s1	13.5*	25.4%	-9.7%	-67.1%	.	27.5
COc1ccc(/C(C)=N/NC(=O)c2ccc(CSc3nncn3C)cc2)cc1	5.9	?	0.2%	.	4.15µM*	-6.0
O=C(/C=C/c1ccccc1)c1ccccn1	38.1*	40.4%	-7.6%	-44.7%	?	83.8*
COc1cc(/C=C/c2nc3ccccc3c(=O)n2-c2cccc(O)c2)ccc1O	17.3	0.0%	3.8%	1.9%	-25.9%	59.5*
CS(=O)(=O)c1ccc2nc(NC(=O)C3CCCO3)sc2c1 (stereo not given)	0.7	18.6%	-0.2%	3.6%	-4.1%	31.9
COC(=O)/C=C1/SC(=NC(=O)c2cccc([N+](=O)[O-])c2)NC1=O	7.1	11.4%	4.6%	5.9%	-33.3%	-9.4
O=C(COC(=O)c1ccccc1)c1ccc(Br)cc1	47.3*	341.6%	10.4%	-1.1%	87.7%	115.2*
O=C(O)c1cc(N/N=C/c2ccc(-c3ccc(F)cc3)o2)ccc1Cl	45.6*	41.3%	0.7%	-0.2%	19.9%	152.1*
CN1C(C)(C)CC(=NOC(=O)c2ccccc2)CC1(C)C	-3.3	-20.0%	2.9%	-2.2%	10.4µM*	-6.5
COc1ccc(Cn2nnnc2CN(Cc2cc3cccc(C)c3[nH]c2=O)C2CCCC2)cc1	1.1	10.4µM*	-3.4%	-43.0%	24.3%	-0.3
CC(CCc1ccccc1)NC(=O)CNC(=O)N1CC(=O)Nc2ccccc21 (stereo not given)	-1.9	2.6%	4.4%	12.4%	50.6%	1.7
O=C(CCNC(=O)c1ccc(Cl)cc1)NCCCN1CCOCC1	.	0.0%	-2.9%	.	14.6%	.
Cc1ccc(S(=O)(=O)N/N=C\c2cn(CC(N)=O)c3ccccc23)cc1C	-1.8	15.3%	3.3%	-12.8%	201.6%	20.1
O=C(CCNS(=O)(=O)c1ccc(Br)s1)NC1CCCC1	-1.6	?	0.9%	2.0%	10.4µM*	-8.8
SMILES	CHX counter	Pf growth 48h	SARS PLpro yeast	NS1 inh	Pf growth 96h	Shiga toxin inh
O=C1CN(C(=O)COC(=O)CCC(=O)c2ccc(Cl)cc2)c2ccccc2N1	.	.	20.4%	.	.	.
CCOC(=O)c1cnc(-n2nc(C)cc2C)nc1Oc1ccc(C#N)cc1	-3.8	94.3%	-3.6%	6.2%	5.8%	-8.3
COc1ccc(CNc2cc(C)nc3ccc(OC)cc23)cc1	-4.8	?	19.5%	17.3%	-20.6%	-10.4
O=C(O)COc1ccccc1/C=N/NC(=O)CSc1nc2ccccc2n1Cc1ccccc1Cl	-2.0	?	0.9%	14.7%	?	-1.6
CCc1nc(SCc2ccccn2)[nH]c(=O)c1C	-1.7	20.6%	-0.2%	3.2%	16.8%	-4.8
CN(C)C=C1C(=O)c2ccccc2C1=O	27.4*	5.3%	-9.3%	5.3%[9.22 µM]	.	64.8*
Cc1ccc(C(=O)N/N=C/c2cn(Cc3ccccc3)c3ccccc23)cn1	20.4*	4.0%	0.0%	-1.8%	42.4%	30.8
Cc1cc(=O)oc2cc(NC(=O)C(CCCN=C(N)N)NC(=O)OCc3ccccc3)ccc12 (stereo not given)	6.5	?	0.5%	-4.4%	1.3%	-9.9
CC1(C)CC(=O)C(C=Nc2ccc(N)cc2)=C(O)C1	40.2*	122.5%	-0.3%	.	53.5%	81.2*
O=C(NNS(=O)(=O)c1ccc2ccccc2c1)c1cc(-c2ccccn2)nc2ccccc12	-3.1	25.9%	6.9%	26.2%	8.5%	20.9
Cc1ccc(-c2nn(CC(=O)NCc3ccccn3)c(=O)c3ccccc23)cc1S(=O)(=O)N(C)C	-3.0	-21.0%	-1.3%	.	1.9%	-4.4
O=C(CSc1nnc(Nc2ccccc2F)s1)c1cc2ccccc2o1	1.6	24.0%	-17.3%	16.2%	9.3%	15.4
NC(=O)Cc1ccc(C(=O)c2ccc(Cl)cc2Cl)s1	23.0*	37.2%	-12.5%	.	50.7%	48.1*
CCOC(=O)C1(C)C=C(Nc2ccc(O)cc2)C(=O)N1c1ccc(O)cc1 (stereo not given)	0.4	11.7µM*	4.7%	1.2%	10.4µM*	13.6
CCN(CC)CCN(C(=O)c1ccc2ccccc2c1)c1nc2ccc(OC)cc2s1	-1.9	-7.5%	-10.0%	-33.0%	24.2%	34.4
CCN1CCN(c2ncnc3c2cnn3-c2ccccc2)CC1	21.2	.	-6.1%	-1.0%	138.7%	43.2
Cc1cc(C(C)(C)C)cc(C)c1COC(=O)c1cccnc1	-1.7	?	-0.5%	-2.6%	?	-6.0
c1ccc(N2CCN(c3cnccn3)CC2)nc1	-6.6	29.1%	-1.2%	-45.4%	31.1%	-11.4
O=C(c1cc(COc2c(F)cccc2F)on1)N(Cc1ccccc1)CC1CC1	18.3*	0.9%	5.9%	-24.2%	-15.9%	27.1
COC(=O)c1ccc(COC(=O)c2cccnc2Cl)cc1	37.2*	47.5%	-3.5%	0.4%	71.5%	96.9

Source: PubChem BioAssay (National Center for Advancing Translational Sciences (NCATS))
